In the supplement of paper PMC6555819:

Tests used:
Test in all cases: PBM binding z-score (relative to random genomic background probes); higher = stronger binding; sequences stand for … in GC…GCGATTGACAGCGTAGAATGAAGG
[1] = test system: PPARg:RXRa DBDmut IVT, anti-RXR (DBD mutation: RXRa K156A/R161A, NR concentration 270 nM, RXRa partner concentration 90 nM)
In short: (§1)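 Scanned fluorescence from custom Agilent 4×180K protein-binding microarrays was regression-normalized. Binding z-scores use random background probes as reference. Ligand-free nuclear receptor dimers were incubated on the arrays for 1 h and detected with antibodies against each partner (one per run).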

[2] = test system: PPARg:RXRa IVT, anti-PPARg (NR concentration 270 nM, RXRa partner concentration 90 nM)
In short: as §1

[3] = test system: PPARg DBDmut:RXRa IVT, anti-PPARg (DBD mutation: PPARg1 K132A/R137A, NR concentration 270 nM, RXRa partner concentration 90 nM)
In short: as §1

[4] = test system: PPARg DBDmut IVT, anti-PPARg (DBD mutation: PPARg1 K132A/R137A, NR concentration 270 nM)
In short: as §1

[5] = test system: PPARg homodimer (NR concentration 180 nM)
In short: as §1

[6] = test system: PXR:RXRa (NR concentration 270 nM, RXRa partner concentration 90 nM)
In short: as §1

[7] = test system: PXR homodimer (NR concentration 270 nM)
In short: as §1

[8] = test system: RARa:RXR (NR concentration 270 nM, RXRa partner concentration 90 nM)
In short: as §1

[9] = test system: RARa homodimer (NR concentration 270 nM)
In short: as §1

[10] = test system: RARb:RXRa (NR concentration 270 nM, RXRa partner concentration 90 nM)
In short: as §1

| Sequence | PBM binding z-score [1] | PBM binding z-score [2] | PBM binding z-score [3] | PBM binding z-score [4] | PBM binding z-score [5] | PBM binding z-score [6] | PBM binding z-score [7] | PBM binding z-score [8] | PBM binding z-score [9] | PBM binding z-score [10] |
| --- | --- | --- | --- | --- | --- | --- | --- | --- | --- | --- |
| TCATATAGTTAAAGGTGAAAGTCGAACGATATGA | 1.5 | 1.85 | 0.7 | 1.07 | 1.1 | 0.912 | -0.26 | 1.47 | 0.716 | 2.05 |
| ATACCAAGGTAATCGTGAGGTCGTTGATACTAAC | 0.339 | 0.661 | 0.385 | 0.929 | 0.827 | 2.55 | 1.36 | 2.06 | -0.0819 | 1.07 |
| CTCGAAAGATCGTGCTCAGGTGAGTATACCAAAC | -0.285 | -0.0174 | -0.0381 | 0.428 | 0.0271 | -0.467 | -0.289 | -0.00355 | -0.239 | -0.0571 |
| CAAACTAGGTCAAGAGGTCTAAGTCCGCTTCCCG | 7.99 | 8.45 | 1.43 | 2.57 | 1.86 | 1.66 | -0.00755 | 2.65 | 0.497 | 4.1 |
| GTACCAAAGTGAATAGGTCGTTGATGAGTAGGCG | -0.402 | -0.0847 | 0.259 | -0.53 | 0.312 | -0.00367 | -0.196 | 0.176 | 0.281 | 0.279 |
| TCTTGTAGATCAACATGAGGTTAAGAAAGATCGA | 1.66 | 1.07 | 1.29 | 1.12 | -0.107 | 1.22 | -0.155 | 1.53 | 0.226 | 0.619 |
| GCGACTGGGGCATCAGCGGGTTACCATAACTTAA | 3.43 | 2.86 | -0.728 | -1.07 | 0.437 | -0.0944 | -0.517 | 0.346 | -0.439 | 0.729 |
| CGTCCAAGGTCAAAGGTCAGTGTAGAGATGACGG | 4.11 | 5.93 | 0.888 | 1.64 | 5.56 | 7.16 | 1.91 | 8.91 | 3.88 | 5.94 |
| AATACACGGTCACTAGGCCAGAGTAGGTACGAAT | 2.08 | 3.87 | 1.22 | 1.13 | 0.988 | 0.0441 | -0.0687 | 0.462 | 0.429 | 2.77 |
| CCTACTGGGCCACGAAAGGTCATTGAGTCAGTGA | 5.96 | 6.12 | 0.241 | -0.3 | 3.76 | 5.49 | 1.93 | 5.72 | 1.51 | 4.04 |
| TTACCAAGGTGAAAGGTCGCTGATGCACGCCTTG | 2.44 | 5.19 | 0.53 | 0.614 | 1.28 | 3.66 | -0.522 | 5.46 | 0.386 | 3.12 |
| TAGCCTAGGTCATTCGGGGGCCAGTATAGAAAGC | 2.62 | 4.33 | 2.22 | 5 | 1.93 | 3.84 | 0.257 | 3.92 | 0.944 | 3.99 |
| ATAAGTAGGTTAAGGGTCATTCAGGTTGGTTCGC | 7.68 | 7.64 | 2.34 | 2.31 | 5.84 | 5.44 | 4.03 | 6.12 | 3 | 3.75 |
| TATACAGGGTCAAAGGCCAGAGTCCGAATGTCGA | 2.36 | 4.8 | 1.49 | 0.522 | 2.08 | 4.27 | 0.713 | 5.31 | 0.835 | 4.31 |
| CAGCCTAGGTCAGGGCCAGTACAGGAGGAACGTT | 1.35 | 1.58 | -0.899 | -1.34 | 0.93 | 0.659 | -0.209 | 1.03 | -0.614 | 3.42 |
| TCTGCTAGGTCACTTGGTCAGCTAACGAGCTGCC | 4.06 | 4.55 | 2.55 | 1.22 | 0.811 | 0.889 | -0.812 | 1.93 | -0.792 | 3.81 |
| GATACAGGGTCAAGGCCATAGTACGCGTATTGAT | 2.5 | 4.05 | 0.702 | -0.195 | 1.64 | 3.94 | 0.404 | 4.65 | 0.823 | 4.41 |
| GCTAGTTGGTCACTAAAAGGTCACACACCGGTCG | 1.75 | 3.25 | -0.266 | -0.384 | 4.15 | 5.01 | 1.59 | 5.91 | 1.48 | 4.49 |
| ACTAGCAGGCCAAGGTTGGGTCACTCAAACAAAG | 0.282 | 0.868 | -0.95 | -1.46 | 0.597 | 0.524 | -0.493 | 1.24 | -0.93 | 1.69 |
| TCTAGCAGGCCAGGGGGTCACTCAAGAGGTACGG | 1.72 | 3.02 | 2.08 | 1.84 | 2.2 | 4.43 | 0.579 | 5.03 | 0.104 | 3.16 |
| AATACAGGGTCATCGTAGGCCAGAGAACGCACAG | 3.24 | 4.03 | 1.71 | 1.62 | 2.96 | 5.14 | 0.451 | 5.41 | 1.51 | 4.56 |
| GCTAATTGGTCAGTAAAAGGTCACACACCGGTCG | 1.17 | 3.09 | 0.371 | 1.23 | 3.29 | 4.83 | 1.25 | 5.26 | 2.18 | 4.66 |
| CAAACTAGGTCATGAAAGGTCAAAGTCGAATGAC | 8.27 | 8.84 | 5.43 | 7.62 | 9.18 | 7.23 | 2.71 | 7.33 | 4.32 | 5.36 |
